Values joined by “and” are separate entries in the source; they are usually repeats but may differ in a detail not shown here. Equal values may be shown once. Records with an inconclusive call do not appear. More than one record can exist for a structure, and the calls need not agree. Active and inactive are the calls of the source. Unless noted, the call rests on the fitted dose curve; in most records, active means well fitted curve in the direction sought with a large enough effect in the repeat runs; inconclusive means weak or mixed curves; inactive means no such curve, though single readings can be large; an effect the other way counts as inactive or inconclusive.
Columns and labels:
[1] = A CellTox Green Cytotoxicity Assay to monitor cytotoxicity in HepG2 cells - 8 hour (AID 1224890); details: CellTox Green fluorescence; series mostly up to 76.8 µM; further: nearly all actives have a fitted effect of over 45% in size
How it was run: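 Cytotoxicity was tracked as dead-cell DNA fluorescence in HepG2 cells treated with test compounds at 37 C; each time-point value comes from one kinetic series spanning 0, 8, 16, 24, 32 and 40 h.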

[2] = qHTS assay to identify small molecule antagonists of the estrogen receptor alpha (ER-alpha) signaling pathway using the BG1 cell line in the presence of 0.1 nM 17-beta-estradiol - cell viability counter screen (AID 1259241); details: VM7Luc4E2 (BG1) viability, CellTiter-Fluor protease, 22 h, 0.1 nM estradiol agonist added; series mostly up to 92.4 µM; further: nearly all actives have a fitted effect of over 40% in size
How it was run: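 Estradiol-stimulated (0.1 nM) VM7Luc4E2 cells exposed to compounds 22 hr; viability measured by fluorescence of cleaved CellTiter-Fluor substrate after 30 min.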

[3] = qHTS assay to identify small molecule antagonists of the androgen receptor (AR) signaling pathway using the MDA cell line in the presence of 0.5 nM R1881 - cell viability counter screen (AID 1259242); details: MDA-kb2 viability, CellTiter-Fluor protease fluorescence, 16 h; series mostly up to 92.4 µM; further: nearly all actives have a fitted effect of over 45% in size
How it was run: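 Cells seeded at 3,000/well and allowed 5 hr at 37C, 0% CO2 before compound transfer and R1881 (0.5 nM final) addition; 16 hr later, live-cell protease fluorescence indicated cytotoxicity.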

[4] = molecular target: Androgen receptor (Homo sapiens) (UniProt P10275); test: qHTS assay to identify small molecule antagonists of the androgen receptor (AR) signaling pathway using the MDA cell line in the presence of 0.5 nM R1881 (AID 1259243); details: MDA-kb2 MMTV-luciferase, R1881 0.5 nM, 16 h; series mostly up to 92.4 µM; further: nearly all actives have a fitted effect of over 50% in size; further: potency means the concentration at half of the fitted maximal effect
How it was run: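 Luminescence from an AR/GR-responsive MMTV-luciferase construct in MDA-kb2 breast carcinoma cells, read 30 min after ONE-Glo, following 16 hr co-treatment with compounds and 0.5 nM R1881.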

[5] = qHTS assay to identify small molecule HDAC inhibitors (AID 1259364); details: HCT-116 HDAC-Glo I/II luminescence, 2 h; series mostly up to 92.4 µM;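 further: wild-type HCT-116 cells with endogenous class I/II HDAC activity; top concentration of the series differs between compounds; nearly all actives have a fitted effect of over 45% in size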
How it was run: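 HCT-116 wt cells, 1,500/well, overnight attach. Compounds (DMSO) 2 h, 37 °C. HDAC-Glo I/II, 30 min RT. Luminescence.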

[6] = qHTS assay to identify small molecule HDAC inhibitors - cell viability counter screen (AID 1259365); details: HCT-116 viability, CellTiter-Glo ATP luminescence, 2 h; series mostly up to 92.4 µM; further: nearly all actives have a fitted effect of over 50% in size; further: potency means the concentration at half of the fitted maximal effect
How it was run: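 After overnight seeding at 1,500 cells per well, wild-type HCT-116 cultures took up compounds in DMSO for 2hr at 37 C. Viable cell content came from luminescence with CellTiter-Glo.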

[7] = qHTS assay to identify small molecule agonists of the sonic hedgehog signaling (Shh) pathway - cell viability counter screen (AID 1259366); details: NIH/3T3 Gli1-Luc viability, CellTiter-Fluor, 24 h; series mostly up to 92.4 µM; further: nearly all actives have a fitted effect of over 50% in size; further: potency means the concentration at half of the fitted maximal effect
How it was run: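 Same-well cytotoxicity read. Gli1-Luc reporter 3T3 cells; compounds 24hr, 37C/5% CO2; CellTiter-Fluor fluorescence.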

[8] = qHTS assay to identify small molecule agonists of the sonic hedgehog signaling (Shh) pathway (AID 1259368; calls by dose curve;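 further: NIH/3T3-derived 3T3Gli1-Luc cells carrying a stable Gli1-driven firefly luciferase reporter; nearly all actives have a fitted effect of over 15% in size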); details: NIH/3T3 Gli1-Luc reporter, luciferase, 24 h; series mostly up to 92.4 µM
How it was run: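 Following a 24 hr incubation with DMSO-dissolved compounds at 37 C, 5% CO2, Gli1-Luc NIH/3T3-derived cells received luciferase reagent for 30 min at room temperature prior to luminescence measurement.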

[9] = qHTS assay to identify small molecule antagonists of the sonic hedgehog signaling (Shh) pathway (AID 1259369; calls by dose curve; further: nearly all actives have a fitted effect of over 45% in size; further: potency means the concentration at half of the fitted maximal effect); details: NIH/3T3 Gli1-Luc reporter, Shh antagonist, luminescence 24 h; series mostly up to 92.4 µM
How it was run: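 Read-out is luminescence from a firefly luciferase gene controlled by the Gli1 response element, in 3T3Gli1-Luc cells pre-incubated 4hr then exposed to compounds and conditioned medium for 24hr.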

[10] = molecular target: Estrogen receptor beta (Homo sapiens) (UniProt Q92731); test: qHTS assay to identify small molecule agonists of the estrogen receptor beta (ER-beta) signaling pathway (AID 1259377; active means well fitted activation curve with a large enough effect in the signal ratio in the repeat runs, not every such curve was filed as active; the % refers to the signal ratio); details: ER-beta-UAS-bla HEK293T, beta-lactamase FRET ratio, 16 h; series mostly up to 92.4 µM
How it was run: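 Read-out: beta-lactamase FRET fluorescence. Cell line: ER-beta-UAS-bla HEK293T in 2% charcoal-stripped FBS. Exposure: 16 hr at 37C. Substrate step: 2 h at room temperature.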

[11] = molecular target: Androgen receptor (Homo sapiens) (UniProt P10275); test: qHTS assay to identify small molecule agonists of the androgen receptor (AR) signaling pathway in the presence of an antagonist (AID 1259381; calls by dose curve; further: nearly all actives have a fitted effect of over 15% in size); details: MDA-kb2 MMTV-luciferase, AR agonist + nilutamide, 16 h; series mostly up to 92.4 µM
How it was run: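 Plated MDA-kb2 cells (3,000/well) were pre-incubated 5hr, given nilutamide (3.0uM final) or buffer, then dosed with compounds in DMSO at 15 concentrations. Luciferase activity was quantified by luminescence after 16hr at 37C.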

[12] = qHTS assay to identify small molecule antagonists of the estrogen receptor beta (ER-beta) signaling pathway - cell viability counter screen (AID 1259382); details: ER-beta-UAS-bla HEK293T viability, CellTiter-Glo luminescence, 16 h; series mostly up to 92.4 µM; further: nearly all actives have a fitted effect of over 55% in size
How it was run: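 CellTiter-Glo ATP luminescence measured after the LiveBLAzer read in the same wells; ER-beta-UAS-bla HEK293T cells, 16 hr compound treatment with 1nM 17-beta-estradiol agonist at 37C, 5% CO2.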

[13] = qHTS assay to identify small molecule agonists or antagonists of the thyroid stimulating hormone receptor (TSHR) signaling pathway - wild type cell line counter screen (AID 1259384; calls by dose curve); details: HEK293 wild type, cAMP HTRF counter-screen, stronger effect = higher value; series mostly up to 92.4 µM
How it was run: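 Wild-type Hek293 cells, 800/well, 18 h at 37C, then compound with Ro20-1724 for 30 min RT. cAMP by HTRF (cAMP-d2/anti-cAMP cryptate), 1 h RT, fluorescence read. 15 concentrations, triplicates.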

[14] = molecular target: Estrogen receptor (Homo sapiens) (UniProt P03372); test: qHTS assay to identify small molecule antagonists of the estrogen receptor alpha (ER-alpha) signaling pathway using the BG1 cell line in the presence of 0.1 nM 17-beta-estradiol (AID 1259244); details: VM7Luc4E2 (BG1) ERE-luciferase, antagonist mode, 0.1 nM E2, 22 h; series mostly up to 92.4 µM; further: nearly all actives have a fitted effect of over 50% in size; further: potency means the concentration at half of the fitted maximal effect
How it was run: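 Luciferase signal from VM7Luc4E2 ERE-reporter cells, co-dosed with test compound and 0.1 nM final 17beta-estradiol for 22 h, read with ONE-Glo.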

[15] = qHTS assay to identify small molecule phospholipidosis (PLD) inducers (AID 1259344; active means well fitted curve in the direction sought with a large enough effect; an effect the other way counts as inactive or inconclusive); details: HepG2 phospholipidosis, LipidTOX Red imaging, 24 h; series mostly up to 38.3 µM
How it was run: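 Image-based: LipidTOX Red pit count/intensity per well and per cell; HepG2, 24 h compound at 37 C, PFA fixation, Hoechst counterstain.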

[16] = qHTS assay to identify small molecule antagonists of the sonic hedgehog signaling (Shh) pathway - cell viability counter screen (AID 1259367); details: NIH/3T3 Gli1-Luc viability, CellTiter-Fluor, 24 h; series mostly up to 92.4 µM; further: nearly all actives have a fitted effect of over 55% in size; further: potency means the concentration at half of the fitted maximal effect
How it was run: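 Tox21 library chemicals were tested on a Gli1-Luc NIH/3T3 clone (2,000 cells/well) stimulated by conditioned medium; viability was quantified as fluorescence from CellTiter-Fluor reagent added at 23 hr.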

[17] = molecular target: Estrogen receptor beta (Homo sapiens) (UniProt Q92731); test: qHTS assay to identify small molecule antagonists of the estrogen receptor beta (ER-beta) signaling pathway (AID 1259378; active means well fitted inhibition curve with a large enough effect in the signal ratio in the repeat runs, not every such curve was filed as active; the % refers to the signal ratio; further: potency means the concentration at half of the fitted maximal effect); details: ER-beta-UAS-bla HEK293T, beta-lactamase FRET ratio, 16 h; series mostly up to 92.4 µM
How it was run: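 ER-beta-UAS-bla HEK293T cells in 2% charcoal-stripped FBS medium treated with compound plus 1nM final 17-beta-estradiol for 16 hr at 37C. Beta-lactamase reporter read by FRET substrate fluorescence after 2 hours at room temperature.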

[18] = qHTS assay to identify small molecule agonists of the androgen receptor (AR) signaling pathway in the presence of an antagonist - cell viability counter screen (AID 1259379); details: MDA-kb2 viability, CellTiter-Fluor, 16 h; series mostly up to 92.4 µM; further: nearly all actives have a fitted effect of over 25% in size; further: potency means the concentration at half of the fitted maximal effect
How it was run: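 Each compound was tested at 15 concentrations on MDA-kb2 cells in the presence of 3.0uM nilutamide. Viability was measured by CellTiter-Fluor fluorescence after a 16 hr incubation at 37C in a CO2-free atmosphere.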

[19] = qHTS assay to identify small molecule agonists of the estrogen receptor beta (ER-beta) signaling pathway - cell viability counter screen (AID 1259380); details: ER-beta-bla HEK293T viability, CellTiter-Glo luminescence, 16 h; series mostly up to 92.4 µM; further: nearly all actives have a fitted effect of over 30% in size; further: potency means the concentration at half of the fitted maximal effect
How it was run: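 Compounds dissolved in DMSO were pin-transferred onto ER-beta-UAS-bla HEK293T cells that had settled 6 hr, and exposure ran 16 hr at 37C. Following the reporter read, CellTiter-Glo luminescence after 30 min at room temperature indicated cytotoxicity.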

[20] = molecular target: Estrogen receptor (Homo sapiens) (UniProt P03372); test: qHTS assay to identify small molecule agonists of the estrogen receptor alpha (ER-alpha) signaling pathway in the presence of an antagonist (AID 1259383; calls by dose curve; further: top concentration of the series differs between compounds; nearly all actives have a fitted effect of over 15% in size); details: VM7Luc4E2 cells, ERE-luciferase, +ICI-182,780, 22 h; series mostly up to 92.4 µM
How it was run: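 Luminescent ERE-luciferase reporter, VM7Luc4E2 cells (endogenous ER-alpha); 10.0nM ICI-182,780 final; 15-point compound titration; 22hr at 37C; ONE-Glo, 30min RT.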

Measured: Potency

Estrogen receptor (Homo sapiens), sequence (P03372 whole entry, looked up): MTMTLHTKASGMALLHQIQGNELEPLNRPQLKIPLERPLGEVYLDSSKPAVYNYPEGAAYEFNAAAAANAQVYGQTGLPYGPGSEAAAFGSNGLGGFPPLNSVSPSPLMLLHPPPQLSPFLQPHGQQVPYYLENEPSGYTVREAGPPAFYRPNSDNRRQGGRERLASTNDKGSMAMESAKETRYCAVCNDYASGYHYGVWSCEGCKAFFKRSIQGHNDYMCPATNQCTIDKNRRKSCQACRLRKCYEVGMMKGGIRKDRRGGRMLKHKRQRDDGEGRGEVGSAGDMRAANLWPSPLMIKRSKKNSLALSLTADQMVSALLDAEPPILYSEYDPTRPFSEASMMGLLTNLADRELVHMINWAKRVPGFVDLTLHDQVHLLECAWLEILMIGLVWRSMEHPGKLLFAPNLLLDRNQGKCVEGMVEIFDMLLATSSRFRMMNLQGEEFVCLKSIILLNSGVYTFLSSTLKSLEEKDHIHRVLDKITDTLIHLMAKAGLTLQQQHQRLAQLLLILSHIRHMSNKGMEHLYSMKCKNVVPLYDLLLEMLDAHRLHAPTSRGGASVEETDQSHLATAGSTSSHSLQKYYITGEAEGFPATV
Estrogen receptor beta (Homo sapiens), sequence (Q92731 whole entry, looked up): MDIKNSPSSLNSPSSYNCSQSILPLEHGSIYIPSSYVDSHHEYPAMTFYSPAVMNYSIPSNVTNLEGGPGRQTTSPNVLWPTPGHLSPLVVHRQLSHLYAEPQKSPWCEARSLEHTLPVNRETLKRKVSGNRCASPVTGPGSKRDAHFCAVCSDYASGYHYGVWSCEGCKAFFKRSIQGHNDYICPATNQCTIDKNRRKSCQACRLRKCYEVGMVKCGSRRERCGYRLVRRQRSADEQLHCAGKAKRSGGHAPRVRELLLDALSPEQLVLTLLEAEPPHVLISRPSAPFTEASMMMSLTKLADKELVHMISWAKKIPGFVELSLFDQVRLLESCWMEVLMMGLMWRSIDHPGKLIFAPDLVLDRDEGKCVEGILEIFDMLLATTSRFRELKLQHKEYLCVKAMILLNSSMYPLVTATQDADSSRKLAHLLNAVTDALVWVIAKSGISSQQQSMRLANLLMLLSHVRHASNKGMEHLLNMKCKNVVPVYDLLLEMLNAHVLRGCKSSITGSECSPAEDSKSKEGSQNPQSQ
Androgen receptor (Homo sapiens), sequence (P10275 whole entry, looked up): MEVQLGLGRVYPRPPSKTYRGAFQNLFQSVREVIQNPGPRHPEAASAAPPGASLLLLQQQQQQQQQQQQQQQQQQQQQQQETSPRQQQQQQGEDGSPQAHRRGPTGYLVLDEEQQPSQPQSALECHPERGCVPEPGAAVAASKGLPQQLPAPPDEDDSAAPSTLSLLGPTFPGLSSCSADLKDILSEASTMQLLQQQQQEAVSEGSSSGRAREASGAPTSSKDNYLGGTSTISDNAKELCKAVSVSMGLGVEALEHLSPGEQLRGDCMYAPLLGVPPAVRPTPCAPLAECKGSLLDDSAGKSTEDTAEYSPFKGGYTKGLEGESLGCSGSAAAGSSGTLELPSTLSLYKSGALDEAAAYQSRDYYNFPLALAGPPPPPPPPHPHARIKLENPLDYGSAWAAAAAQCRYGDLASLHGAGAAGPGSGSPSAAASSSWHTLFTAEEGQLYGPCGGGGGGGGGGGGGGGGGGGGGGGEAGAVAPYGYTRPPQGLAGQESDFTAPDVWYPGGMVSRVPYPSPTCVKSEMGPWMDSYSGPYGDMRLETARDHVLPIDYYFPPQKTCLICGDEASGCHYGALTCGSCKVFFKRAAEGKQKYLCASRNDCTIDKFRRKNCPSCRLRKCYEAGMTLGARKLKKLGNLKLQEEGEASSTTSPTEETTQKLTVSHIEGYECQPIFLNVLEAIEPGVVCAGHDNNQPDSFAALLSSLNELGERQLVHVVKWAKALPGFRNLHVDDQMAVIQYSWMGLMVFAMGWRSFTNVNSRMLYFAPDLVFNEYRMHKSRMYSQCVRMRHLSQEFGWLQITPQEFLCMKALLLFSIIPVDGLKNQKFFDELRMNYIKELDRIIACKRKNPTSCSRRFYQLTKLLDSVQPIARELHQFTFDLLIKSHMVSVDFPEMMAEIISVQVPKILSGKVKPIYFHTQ

COP(=S)(OC)Oc1cc(Cl)c(I)cc1Cl
active: [4] 54.5 µM | [9] 38.6 µM
not listed: [14] | [15] | [16] | [17] | [18] | [19] | [20]
inactive: all other assays above

c1ccc(C2CC2)c(OCC2=NCCN2)c1
not listed: [4] | [13]
inactive: all other assays above

COP(=O)(OC)O/C(=C/Cl)c1cc(Cl)c(Cl)cc1Cl
active: [4] 45.7 µM | [14] 57.5 µM | [9] 57.5 µM
not listed: [10] | [15] | [17] | [18] | [19]
inactive: all other assays above

O=NN1CCCCCC1
not listed: [10] | [15] | [17]
inactive: all other assays above

C[C@@H]1CC[C@H]2[C@@H](C)C(=O)O[C@@H]3O[C@@]4(C)CC[C@@H]1[C@]32OO4
not listed: [14] | [20]
inactive: all other assays above

CCOC(=O)COc1cc(-c2nn(C)c(OC(F)F)c2Cl)c(F)cc1Cl
not listed: [10] | [14] | [15] | [17] | [20]
inactive: all other assays above

CCOP(=S)(OCC)Oc1nc(Cl)c(Cl)cc1Cl
43.4 µM (active) and inactive: [7]
48.7 µM (active) and inactive: [6]
active: [4] 27.4 µM | [19] 38.6 µM
68.7 µM (active) and inactive: [16]
not listed: [10] | [15] | [18]
inactive: all other assays above

OC(c1ccc(Cl)cc1)(c1ccc(Cl)cc1)c1cccnc1
active: [4] 27.3 µM | [9] 30.6 µM | [17] 38.6 µM
not listed: [15] | [18] | [20]
inactive: all other assays above

CCCCCCCCCCOC(=O)c1ccccc1C(=O)OCCCCCCCCCC
not listed: [10] | [15] | [17] | [20]
inactive: all other assays above

S=C=NCc1ccccc1
active: [4] 27.6 µM | [17] 49.1 µM
not listed: [14] | [15] | [18] | [19] | [20]
inactive: all other assays above

NCCCNCCCN
not listed: [9] | [12] | [14] | [15] | [19] | [20]
inactive: all other assays above

C=CCOC(C)=O
active: [4] 26.9 µM
not listed: [15] | [17] | [18]
inactive: all other assays above

COc1ccc(-c2ccccc2)cc1NNC(=O)OC(C)C
active: [4] 63.7 µM | [14] 71.5 µM | [17] 63.7 µM | [19] 35.8 µM
not listed: [9] | [12] | [13] | [15] | [16] | [18]
inactive: all other assays above

O=C(CCl)c1ccc(Cl)cc1Cl
inactive and 29.8 µM (active): [18]
active: [4] 13.3 µM | [7] 33.5 µM | [9] 5.96 µM | [19] 38.4 µM and 18.8 µM
not listed: [8] | [10] | [12] | [17]
inactive: all other assays above

C=CCC1([C@H](C)CCC)C(=O)NC(=O)NC1=O
not listed: [4] | [11]
inactive: all other assays above

Source: PubChem BioAssay (Tox21)
